# Wnt bcat act: activators of Wnt/beta-catenin signaling; Wnt/beta-catenin reporter cell assay, activator, plate reader; activation, % at 9.35 µM; hit rate 1.2% among 300,000; in the data active = activation above about 30%, passing the limit was not always enough; inconclusive = no clear call, values can overlap the other calls;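 also: 0% = neutral control wells and 100% = positive control wells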
# GAA850 FXN act: increases GAA850 frataxin promoter reporter activity; HEK293 lucGAA850 FXN promoter luciferase reporter, 24 h; percent of 10 µM SAHA response; activation, % at 6 µM; hit rate 0.56% among 360,000; AID 540364;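 active = activation above the average of all compounds screened plus 3 SD, cutoff fixed separately per campaign, cut at about 7.5% in these data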;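 also: 0% = DMSO wells and 100% = 10 µM SAHA wells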
# esBAF inh: inhibitors of esBAF chromatin remodeling in mouse ES cells. Bmi1-luciferase knock-in reporter, 24 h; 100% = twice the neutral-well signal. reporter increase, % at 12.5 µM. hit rate 2% among 350,000. AID 602393; in the data active = activation above about 40%; inconclusive = no clear call, values can overlap the other calls;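 also: 0% = median of the plate's neutral control wells and 100% = double that signal; a rise in the Bmi1 reporter signal indicates esBAF inhibition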
# MITF TRPM1 HTS: activators of MITF-driven TRPM1 promoter activity in SK-MEL-5 cells. SK-MEL-5 TRPM1-promoter luciferase, 24 h; % of positive control, neutral wells = 0. activation, % at 12.5 µM. hit rate 0.75% among 300,000. AID 588334;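 active = mean activation of at least 80% with every replicate also reaching 80%; inconclusive = mean reaches 80% but some replicate falls short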;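 also: 0% = neutral control wells and 100% = parthenolide positive control wells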
# AHR activator: activators of human aryl hydrocarbon receptor; hit rate 2.5% among 320,000; activation, % at 5 µM; AHR-responsive luciferase reporter cells, luminescence; in the data active = activation above about 47%;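 also: 0% = vehicle wells and 100% = reference agonist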
# The depositor's hits bear a star; ? = inconclusive; . = no result shown. This is a sample that favours compounds with a hit; in the whole collection about 4.2% have one here.
SMILES,Wnt bcat act,GAA850 FXN act,esBAF inh,MITF TRPM1 HTS,AHR activator
O=C(CCC1CCCC1)Nc1ccc([N+](=O)[O-])cn1,.,4.5,58.6*,42.0,-1.0
COc1ccc(-c2nc(-c3cccs3)c(-c3cccs3)[nH]2)cc1O,.,0.4,17.6,3.6,47.5*
COc1ccc(Br)cc1/C(C)=N/NC1=NCCN1,.,-3.1,.,-13.3,38.8
C=CCNc1oc(-c2cccc3ccccc23)nc1C#N,.,4.0,24.0,27.7,1.0
CN(C)c1ccc(C(=O)Nc2cccc(S(=O)(=O)NC3=NCCCCC3)c2)cc1,-3.2,0.0,61.8*,8.7,7.6
COc1ccccc1-c1nc(C#N)c(NCCCn2ccnc2)o1,1.5,1.7,.,-11.7,70.3*
Clc1ccc(SCc2cn3ccsc3n2)cc1,52.4*,2.3,.,79.6,-4.1
COc1ccc(N(CC(=O)Nc2ccc3c(c2)OCO3)S(=O)(=O)c2ccccc2)cc1OC,2.3,-1.6,-1.0,-3.7,49.9*
COc1ccccc1N(CC(O)Cn1c2ccccc2c2ccccc21)S(=O)(=O)c1ccccc1 (configuration not stated),-0.8,-0.8,.,-14.2,44.5
CC1CC(C)CN(C(=O)c2cc3ccccc3o2)C1 (configuration not stated),4.6,1.5,58.3*,43.8,58.0*
CCC(C)NC(=O)c1cc2cc3ccc(OC)cc3nc2o1 (configuration not stated),14.2,3.6,55.5*,88.8*,-2.1
CCCc1cn(CC[C@H]2CC[C@@H](NC(=O)C3CCCC3)[C@H](CO)O2)nn1,.,.,-2.4,.,.
CCC(=O)Nc1ccc2c(c1)OC[C@@H](C)N(C(=O)Cc1ccccn1)C[C@@H](C)[C@H](OC)CN(C)C2=O,.,.,3.5,.,.
CC(C)NC[C@@H]1[C@@H](c2ccc(C3=CCCCC3)cc2)[C@H](CO)N1C(=O)NC(C)C,.,.,-4.5,.,.
CC1=C(C(=O)N(C)C)CC(CC(=O)NC2CCCCC2)C(=O)N1CCC1=CCCCC1 (configuration not stated),-2.1,2.4,70.2*,.,.
Brc1ccc(COc2cccc3cccnc23)cc1,11.8,4.5,71.0*,.,3.1
C[C@@H]1CN([C@@H](C)CO)C(=O)c2cccc(NC(=O)C3CCOCC3)c2O[C@@H]1CN(C)Cc1ccc(Cl)c(Cl)c1,.,.,4.0,.,.
O=C(/C=C/c1cccs1)N1CCc2ccccc21,.,3.0,-14.3,1.3,54.1*
COc1cccc(C(=O)Nc2ccccc2)c1,.,1.3,51.6*,.,9.1
COc1ccc(NC(=O)n2ncc3c(C)cccc32)cc1,39.2*,3.6,39.0,38.0,-7.6
COc1ccc2cc3c(N)c(C(=O)NCc4ccco4)sc3nc2c1,.,5.4,72.3*,64.9,23.9
COc1cc2c(cc1OC)-c1c(OC)c(OC)cc3ccnc(c13)C2=O,9.8,-0.1,-30.4,-7.4,47.5*
Nc1nc(N)nc(-c2ccccc2O)n1,3.6,6.7,12.3,2.7,17.6
CCN1C(=O)[C@H]2[C@@H](c3ccc(C)cc3)N3C(=O)N(c4ccccc4)C(=O)[C@@]3(CC)[C@H]2C1=O,6.0,1.5,14.0,21.3,1.3
COC(=O)c1ccc(-c2nc(-c3ccc(Br)o3)no2)cc1,11.5,1.2,23.1,.,-0.1
SMILES,Wnt bcat act,GAA850 FXN act,esBAF inh,MITF TRPM1 HTS,AHR activator
C[C@H]1CN([C@@H](C)CO)C(=O)c2c(c3ccccc3n2C)-c2ccccc2CO[C@H]1CN(C)Cc1ccc(C(=O)O)cc1,.,.,-3.1,.,.
O=C(COc1ccc(Cl)cc1Cl)N1CCCCCC1,.,-0.4,48.1*,.,-1.3
CO[C@@H]1CN(C)C(=O)c2ccc(NS(C)(=O)=O)cc2OC[C@@H](C)N(S(C)(=O)=O)C[C@H]1C,.,.,2.3,.,.
O=C(Nc1ccc(F)cc1)/C(Cl)=C/c1ccccc1,17.9,3.2,48.4*,83.6*,6.9
CO[C@H]1CN(C)C(=O)c2cc(NC(=O)c3ccccc3F)ccc2OC[C@H](C)N(C)C[C@H]1C,.,.,2.4,.,.
COc1ccc(Nc2nc3ccccc3c(=O)s2)c(OC)c1,.,-1.4,3.1,2.5,-0.6
c1ccc(CCn2nnc3ccccc32)cc1,54.1*,5.6,31.2,97.8*,17.1
CCc1nc(SCCO)c2oc3ccccc3c2n1,.,2.9,4.3,11.1,10.8
Cc1ccc(-c2nc(NCCN3CCOCC3)c3ccccc3n2)cc1,9.8,4.4,23.9,-0.6,65.5*
CCc1cccc2c(C(=O)COC(=O)c3ccc(O)cc3)c[nH]c12,2.7,4.9,48.9*,10.6,7.7
Oc1nc(Nc2cccc(Cl)c2)sc1/C=C1\C=Nc2ccccc21,1.3,4.5,.,0.5,117.4*
O=C(C[C@@H]1C[C@H]2c3cc(NC(=O)C4CCC4)ccc3O[C@H]2[C@H](CO)O1)NCc1cccc(F)c1,.,.,1.9,.,.
COc1ccc(/C(N)=N/OC(=O)c2cccs2)cc1,39.5*,2.1,.,60.9,24.3
O=[N+]([O-])c1ccc2nc(SCc3cn4cccnc4n3)[nH]c2c1,4.0,2.5,.,2.0,51.4*
COc1cc(NC(=O)C2CCCCC2)c(OC)cc1NC(=O)c1ccccc1,1.8,-1.2,-2.4,-9.6,54.4*
N#Cc1ccc(-c2ccc3c(c2)[C@@H]2[C@@H](CCN2C(=O)c2ccncc2)[C@H](CO)N3)cc1,.,.,-1.9,.,.
N#Cc1cccc(-c2ccc3c(c2)[C@@H]2[C@@H](CCN2C(=O)c2ccncc2)[C@@H](CO)N3)c1,.,.,61.4*,.,.
CO[C@H]1CN(C)C(=O)c2cc(NS(C)(=O)=O)ccc2OC[C@@H](C)N(C(=O)NC(C)C)C[C@H]1C,.,.,-1.3,.,.
C[C@@H]1CN([C@@H](C)CO)C(=O)c2ccccc2-c2ccccc2CO[C@H]1CN(C)C(=O)c1ccncc1,.,.,-6.6,.,.
Cc1ccc(S(=O)(=O)N[C@H]2C=C[C@@H](CC(=O)N3CCc4ccccc4C3)O[C@H]2CO)cc1,.,.,0.0,.,.
O=C(/C=C/c1ccc(Br)cc1)Nc1ccc(S(=O)(=O)Nc2ncccn2)cc1,-1.7,2.6,.,9.4,0.7
CCOc1ccc(-c2nnc(SCC(=O)N3CCCC3)o2)cc1,3.5,3.4,53.0*,28.1,1.9
COc1cc2ccccc2cc1C(=O)Nc1ccc(Cl)cn1,9.6,6.8,66.7*,46.6,52.5*
CCCN=Cc1sc2ccc(OCC)cc2c1O,26.5,7.0,76.7*,100.5*,1.8
CCCc1cc(C(=O)Nc2ccc(C(C)=O)cc2)no1,14.4,0.5,5.6,31.2,1.4
C[C@H](CO)N1C[C@H](C)[C@H](CN(C)Cc2ccc(C(=O)O)cc2)Oc2c(cccc2N(C)C)C1=O,.,.,2.0,.,.
Cc1ccc(S(=O)(=O)Nc2ccc3c(c2)C(=O)N([C@H](C)CO)C[C@@H](C)[C@@H](CN(C)Cc2ccc(C(=O)O)cc2)OCCCC[C@@H](C)O3)cc1,.,.,-1.7,.,.
COC(=O)C1=C(Nc2ccccc2NC(=O)c2ccccc2C(=O)O)CSC1,41.5*,4.0,26.2,-5.7,26.6
COc1ccc(S(=O)(=O)Nc2ccc3c(c2)CC(=O)N([C@@H](C)CO)C[C@H](C)[C@@H](CN(C)S(=O)(=O)c2cn(C)cn2)O3)cc1,.,.,-0.1,.,.
NC(=O)c1ccccc1NC(=O)/C=C/c1ccc(Cl)cc1,18.9,1.3,27.4,57.7,-8.0
